PubChem BioAssay (EPA / NIEHS)
Results filed as inconclusive are left out. Active and inactive are the calls of the source. Rule for the calls, unless noted: active = hit-call score of the fitted dose curve at least 0.9, where 1 is the maximum; inactive = score below 0.9.

Columns and labels:
[1] = ATG_NFI_CIS: Attagene CIS-FACTORIAL HepG2 Assay for human Nuclear Factor I (NFI) (AID 2282989); settings: HepG2 cis-regulatory reporter, NFI response element transcription; actives raise or lower the signal
Method in brief: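 Reporter transcription driven by endogenous transcription factors in HepG2 cells; 24 h treatment. Quantitation by labelled RT-PCR fragments on capillary electrophoresis, gain- or loss-of-signal relative to DMSO.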

[2] = molecular target: Myc proto-oncogene protein (Homo sapiens) (UniProt P01106); assay: ATG_Myc_CIS: Attagene CIS-FACTORIAL HepG2 Assay for human Myelocytomatosis (Myc) Proto-Oncogene Transcription Factor (AID 2282990); settings: HepG2, Attagene cis-reporter transcription factor activity; actives raise or lower the signal
Chain of Myc proto-oncogene protein (Homo sapiens) (P01106 whole entry, looked up): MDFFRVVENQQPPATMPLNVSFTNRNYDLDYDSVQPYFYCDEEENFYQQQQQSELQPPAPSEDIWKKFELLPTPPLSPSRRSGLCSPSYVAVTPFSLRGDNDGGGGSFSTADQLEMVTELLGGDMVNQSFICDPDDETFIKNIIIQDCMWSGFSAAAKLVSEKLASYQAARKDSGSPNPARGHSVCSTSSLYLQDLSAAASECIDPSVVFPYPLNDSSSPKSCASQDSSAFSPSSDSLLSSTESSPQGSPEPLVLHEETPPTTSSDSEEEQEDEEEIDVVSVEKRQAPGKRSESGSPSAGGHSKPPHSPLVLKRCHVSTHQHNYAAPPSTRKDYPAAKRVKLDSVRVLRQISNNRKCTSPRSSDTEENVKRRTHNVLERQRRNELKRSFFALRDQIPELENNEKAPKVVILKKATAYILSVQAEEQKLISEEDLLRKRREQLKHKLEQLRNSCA
Method in brief: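 HepG2, transient MRTU transfection (cis promoters, endogenous TFs); 24 h dosing; TriZol RNA → oligo(dT) RT → PCR → 6-FAM primer extension → HpaI cut → CE. Bidirectional fit vs DMSO.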

[3] = ATG_NF_kB_CIS: Attagene CIS-FACTORIAL HepG2 Assay for human Nuclear Factor Kappa B (NF-kB) (AID 2282991); settings: HepG2 Attagene cis-factorial NF-kB reporter mRNA; actives raise or lower the signal
Method in brief: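 HepG2, transient multi-reporter transfection, cis promoter elements (endogenous TFs). 24 h exposure. Total RNA → RT → PCR → 6-FAM label → HpaI → CE. Gain/loss vs DMSO.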

[4] = ATG_NRF2_ARE_CIS: Attagene CIS-FACTORIAL HepG2 Assay for human Nuclear Factor Erythroid 2 Related Factor 2 (NFR2) response to Antioxidant Response Elements (ARE) (AID 2282992); settings: HepG2 Attagene ARE/NRF2 reporter, transcription factor activity; actives raise or lower the signal;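 for AC50: reporter mRNA level measured by RT-PCR and capillary electrophoresis fluorescence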
Method in brief: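 HepG2 cells transiently transfected with multiplexed cis-element reporter constructs, 24 h after chemical dosing; reporter mRNA quantified by RT-PCR, fluorescent primer extension, HpaI digestion and capillary electrophoresis. Bidirectional fit relative to DMSO.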

[5] = ATG_Oct_MLP_CIS: Attagene CIS-FACTORIAL HepG2 Assay for human Octamer-Binding Transcription Factor (Oct) (AID 2282993); settings: HepG2 Attagene cis-factorial Oct reporter, mRNA; actives raise or lower the signal
Method in brief: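 Transfected HepG2 cells, 24 h treatment. Reporter mRNA quantified by RT-PCR–capillary electrophoresis; bidirectional fitting against DMSO.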

[6] = molecular target: Cellular tumor antigen p53 (Homo sapiens) (UniProt P04637); assay: ATG_p53_CIS: Attagene CIS-FACTORIAL HepG2 Assay for human p53 Transcription Factor (AID 2282994); settings: HepG2 p53 cis-element reporter, Attagene mRNA; actives raise or lower the signal
Chain of Cellular tumor antigen p53 (Homo sapiens) (P04637 whole entry, looked up): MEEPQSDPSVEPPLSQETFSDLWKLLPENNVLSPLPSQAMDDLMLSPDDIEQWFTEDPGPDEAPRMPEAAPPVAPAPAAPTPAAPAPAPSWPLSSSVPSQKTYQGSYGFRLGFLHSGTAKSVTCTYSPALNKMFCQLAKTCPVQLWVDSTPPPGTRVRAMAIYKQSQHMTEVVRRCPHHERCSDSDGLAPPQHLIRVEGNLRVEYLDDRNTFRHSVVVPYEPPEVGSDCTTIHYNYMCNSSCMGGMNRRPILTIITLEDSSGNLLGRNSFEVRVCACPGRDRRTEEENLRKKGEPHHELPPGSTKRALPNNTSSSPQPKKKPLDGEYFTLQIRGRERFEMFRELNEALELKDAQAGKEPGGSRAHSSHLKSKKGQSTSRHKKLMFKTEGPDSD
Method in brief: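 HepG2 cells transiently transfected with cis-regulated multiple reporter transcription units, dosed 24 h. Reporter mRNA measured by RT-PCR, 6-FAM primer extension, HpaI digestion and capillary electrophoresis; bidirectional fit relative to DMSO.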

[7] = BSK_3C_TissueFactor: BioMAP Diversity Plus: 3C Assay for Tissue Factor Biomarker Activity (AID 2282997); settings: BioMAP 3C HUVEC, tissue factor biomarker readout; actives raise or lower the signal
Method in brief: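 Dosing of human umbilical vein endothelial cells preceded a 24 h incubation. Tissue Factor was then read by ELISA, with increases and decreases both scored relative to DMSO controls.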

[8] = BSK_3C_uPAR: BioMAP Diversity Plus: 3C Assay for Urokinase-type plasminogen activator receptor (uPAR) Biomarker Activity (AID 2282998); settings: BioMAP 3C HUVEC, uPAR biomarker ELISA; actives raise or lower the signal
Method in brief: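 Readout: ELISA for surface uPAR. System: human umbilical vein endothelial primary cells, 24 h after chemical exposure. Analysis: bidirectional fit, DMSO baseline.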

[9] = BSK_3C_VCAM1: BioMAP Diversity Plus: 3C Assay for Vascular cell adhesion molecule 1 (VCAM1) Biomarker Activity (AID 2282999); settings: BioMAP 3C HUVEC, VCAM1 ELISA, cytokine-stimulated; actives raise or lower the signal
Method in brief: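 Endothelial cells from human umbilical vein are treated with test chemical. At 24 h, VCAM-1 is measured by ELISA, and responses in either direction are fitted relative to DMSO.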

[10] = BSK_4H_Eotaxin3: BioMAP Diversity Plus: 4H Assay for Eotaxin 3 Biomarker Activity (AID 2283000); settings: primary human endothelial cells (HUVEC); actives raise or lower the signal
Method in brief: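 Human umbilical vein endothelial cells (BSK_4H system) dosed with test chemical; Eotaxin-3 (CCL26) measured by ELISA 24 h after dosing. Bidirectional curve fitting relative to DMSO negative control as baseline.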

[11] = molecular target: human Peroxisome Proliferator-activated Receptor alpha (PPARa), PPARA (gene 5465) (UniProt Q07869); assay: ATG_PPARa_TRANS: Attagene TRANS-FACTORIAL HepG2 Assay for human Peroxisome Proliferator-activated Receptor alpha (PPARa) (AID 2283001; active = hit-call score of the fitted dose curve at least 0.9, where 1 is the maximum;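 for AC50: potency for gain of reporter signal over DMSO so agonist or activator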)
Chain of human Peroxisome Proliferator-activated Receptor alpha (PPARa), PPARA (gene 5465) (Q07869 whole entry, looked up, the tested form may be a part): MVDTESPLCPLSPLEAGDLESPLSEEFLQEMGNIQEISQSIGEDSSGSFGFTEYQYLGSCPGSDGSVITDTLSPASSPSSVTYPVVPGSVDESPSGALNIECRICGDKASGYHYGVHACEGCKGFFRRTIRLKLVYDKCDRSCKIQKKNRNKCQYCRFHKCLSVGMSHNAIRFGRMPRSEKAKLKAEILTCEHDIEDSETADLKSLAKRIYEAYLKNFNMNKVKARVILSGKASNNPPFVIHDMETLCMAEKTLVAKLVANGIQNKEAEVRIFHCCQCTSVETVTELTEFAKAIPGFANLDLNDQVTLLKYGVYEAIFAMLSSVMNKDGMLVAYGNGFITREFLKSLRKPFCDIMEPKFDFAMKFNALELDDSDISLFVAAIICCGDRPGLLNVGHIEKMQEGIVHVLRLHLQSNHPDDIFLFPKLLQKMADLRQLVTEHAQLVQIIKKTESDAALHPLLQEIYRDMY
Method in brief: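 Read-out is fluorescence of reporter cDNA fragments resolved by capillary electrophoresis after RT-PCR. Human HepG2 liver cells carried transfected PPARa-Gal4 chimera and GAL4-UAS reporter units, treated 24 h; activity scored as increase over DMSO.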

[12] = read-out: Intercellular Adhesion Molecule 1 (ICAM1), ICAM1 (gene 3383); assay: BSK_3C_ICAM1: BioMAP Diversity Plus: 3C Assay for Intercellular Adhesion Molecule 1 (ICAM1) Biomarker Activity (AID 2283003); settings: primary human endothelial cells (HUVEC); actives raise or lower the signal
Method in brief: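 ICAM-1 levels measured by ELISA after HUVEC cultures in the 3C system had been dosed for 24 h. Gain or loss of signal relative to DMSO was fitted in both directions.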

[13] = molecular target: human Retinoic Acid Receptor beta (RARb), RARB (gene 5915) (UniProt P10826); assay: ATG_RARb_TRANS: Attagene TRANS-FACTORIAL HepG2 Assay for human Retinoic Acid Receptor beta (AID 2283004; active = hit-call score of the fitted dose curve at least 0.9, where 1 is the maximum)
Chain of human Retinoic Acid Receptor beta (RARb), RARB (gene 5915) (P10826 whole entry, looked up, the tested form may be a part): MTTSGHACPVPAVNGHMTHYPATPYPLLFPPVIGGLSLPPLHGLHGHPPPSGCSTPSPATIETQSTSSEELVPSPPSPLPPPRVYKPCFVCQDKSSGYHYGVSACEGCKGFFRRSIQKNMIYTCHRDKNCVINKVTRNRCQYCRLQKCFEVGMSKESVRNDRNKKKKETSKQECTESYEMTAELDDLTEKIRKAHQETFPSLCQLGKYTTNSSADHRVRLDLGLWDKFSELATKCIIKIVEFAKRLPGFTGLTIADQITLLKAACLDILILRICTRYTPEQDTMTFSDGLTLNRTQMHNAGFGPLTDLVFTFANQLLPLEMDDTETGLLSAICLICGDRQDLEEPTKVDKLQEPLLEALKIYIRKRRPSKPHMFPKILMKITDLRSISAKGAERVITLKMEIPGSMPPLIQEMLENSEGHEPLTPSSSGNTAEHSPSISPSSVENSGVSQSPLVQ
Method in brief: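 Induction of reporter mRNA from a chimeric RARb-Gal4 construct was measured by RT-PCR, FAM labelling, HpaI digestion and capillary electrophoresis. Measurements followed 24 h compound treatment of transiently transfected human HepG2 liver cells, with DMSO as baseline.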

[14] = molecular target: Retinoic acid receptor alpha (Homo sapiens) (UniProt P10276); assay: ATG_RARa_TRANS: Attagene TRANS-FACTORIAL HepG2 Assay for human Retinoic Acid Receptor alpha (RARa) (AID 2283005; active = hit-call score of the fitted dose curve at least 0.9, where 1 is the maximum)
Chain of Retinoic acid receptor alpha (Homo sapiens) (P10276 whole entry, looked up, the tested form may be a part): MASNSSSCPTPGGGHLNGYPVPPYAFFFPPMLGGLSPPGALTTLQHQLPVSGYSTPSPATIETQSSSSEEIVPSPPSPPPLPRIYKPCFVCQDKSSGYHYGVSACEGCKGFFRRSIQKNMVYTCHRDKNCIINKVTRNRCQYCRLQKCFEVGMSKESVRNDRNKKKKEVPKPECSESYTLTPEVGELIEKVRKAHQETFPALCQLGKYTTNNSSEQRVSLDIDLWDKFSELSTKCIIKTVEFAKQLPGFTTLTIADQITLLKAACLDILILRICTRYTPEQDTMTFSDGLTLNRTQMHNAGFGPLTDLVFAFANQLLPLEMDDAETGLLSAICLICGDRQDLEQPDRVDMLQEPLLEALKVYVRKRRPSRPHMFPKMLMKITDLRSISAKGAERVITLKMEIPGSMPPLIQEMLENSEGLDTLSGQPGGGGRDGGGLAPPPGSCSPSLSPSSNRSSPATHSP
Method in brief: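 Reporter transcripts, measured by RT-PCR with fluorescent labeling and capillary electrophoresis after 24 h dosing, reflect activity of an exogenous human RARa–GAL4 fusion in transiently transfected HepG2. Fitted for increase relative to DMSO.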

[15] = BSK_3C_Proliferation: Cell Proliferation Assessment in the BioMAP Diversity Plus: 3C Assay (AID 2283006); settings: primary human endothelial cells (HUVEC);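 for AC50: potency may reflect either rise or fall in cell number versus DMSO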
Method in brief: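 Read-out is total protein by SRB absorbance at 560 nm, taken as a proxy for relative cell number. Primary human umbilical vein endothelium cultured below confluence was dosed for 48 h, TCA-fixed and SRB-stained; curves were fitted bidirectionally versus DMSO.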

[16] = molecular target: Nuclear receptor subfamily 1 group I member 2 (Homo sapiens) (UniProt O75469); assay: ATG_PXR_TRANS: Attagene TRANS-FACTORIAL HepG2 Assay for human Pregnane X Receptor (PXR) (AID 2283008; active = hit-call score of the fitted dose curve at least 0.9, where 1 is the maximum)
Chain of Nuclear receptor subfamily 1 group I member 2 (Homo sapiens) (O75469 whole entry, looked up, the tested form may be a part): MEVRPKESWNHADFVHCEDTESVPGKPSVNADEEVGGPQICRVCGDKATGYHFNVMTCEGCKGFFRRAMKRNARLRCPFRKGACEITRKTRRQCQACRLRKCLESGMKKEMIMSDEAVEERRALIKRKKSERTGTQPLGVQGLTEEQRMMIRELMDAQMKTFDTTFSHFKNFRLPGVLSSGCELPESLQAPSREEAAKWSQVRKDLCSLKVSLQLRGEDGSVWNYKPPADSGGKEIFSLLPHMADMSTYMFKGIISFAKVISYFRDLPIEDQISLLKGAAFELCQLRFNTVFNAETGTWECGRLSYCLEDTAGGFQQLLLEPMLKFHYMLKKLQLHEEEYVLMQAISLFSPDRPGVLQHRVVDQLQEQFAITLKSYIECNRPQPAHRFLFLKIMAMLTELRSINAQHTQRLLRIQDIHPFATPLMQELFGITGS
Method in brief: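 HepG2 cells transiently transfected with GAL4-UAS reporter units and PXR-Gal4 chimera, exposed 24 h. Reporter mRNA quantified by RT-PCR, fluorescent labelling, HpaI digestion and capillary electrophoresis; gain of signal vs DMSO.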

[17] = molecular target: human Retinoic Acid Receptor gamma (RARg), RARG (gene 5916) (UniProt P13631); assay: ATG_RARg_TRANS: Attagene TRANS-FACTORIAL HepG2 Assay for human Retinoic Acid Receptor gamma (RARg) (AID 2283009; active = hit-call score of the fitted dose curve at least 0.9, where 1 is the maximum)
Chain of human Retinoic Acid Receptor gamma (RARg), RARG (gene 5916) (P13631 whole entry, looked up): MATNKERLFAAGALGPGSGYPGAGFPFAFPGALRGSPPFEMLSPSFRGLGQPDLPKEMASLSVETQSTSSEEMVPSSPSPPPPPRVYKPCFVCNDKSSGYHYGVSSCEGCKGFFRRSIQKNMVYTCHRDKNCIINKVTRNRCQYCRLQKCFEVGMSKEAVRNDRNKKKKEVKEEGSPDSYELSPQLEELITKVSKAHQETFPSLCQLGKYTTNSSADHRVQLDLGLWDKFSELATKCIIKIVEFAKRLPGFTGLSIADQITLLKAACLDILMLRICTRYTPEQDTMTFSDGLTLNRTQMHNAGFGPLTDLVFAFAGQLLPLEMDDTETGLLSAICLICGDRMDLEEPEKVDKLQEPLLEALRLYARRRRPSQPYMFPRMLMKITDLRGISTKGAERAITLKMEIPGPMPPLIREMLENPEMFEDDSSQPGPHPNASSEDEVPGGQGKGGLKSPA
Method in brief: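 Transient transfection of HepG2 with multi-reporter constructs, then 24 h chemical treatment. Total RNA isolated, reverse-transcribed, PCR-amplified, fluorescently labelled and resolved by capillary electrophoresis; activity scored as mRNA induction versus DMSO.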

[18] = molecular target: Peroxisome proliferator-activated receptor gamma (Homo sapiens) (UniProt P37231); assay: ATG_PPARg_TRANS: Attagene TRANS-FACTORIAL HepG2 Assay for human Peroxisome Proliferator-activated Receptor-gamma (PPARg) (AID 2283007; active = hit-call score of the fitted dose curve at least 0.9, where 1 is the maximum)
Chain of Peroxisome proliferator-activated receptor gamma (Homo sapiens) (P37231 whole entry, looked up): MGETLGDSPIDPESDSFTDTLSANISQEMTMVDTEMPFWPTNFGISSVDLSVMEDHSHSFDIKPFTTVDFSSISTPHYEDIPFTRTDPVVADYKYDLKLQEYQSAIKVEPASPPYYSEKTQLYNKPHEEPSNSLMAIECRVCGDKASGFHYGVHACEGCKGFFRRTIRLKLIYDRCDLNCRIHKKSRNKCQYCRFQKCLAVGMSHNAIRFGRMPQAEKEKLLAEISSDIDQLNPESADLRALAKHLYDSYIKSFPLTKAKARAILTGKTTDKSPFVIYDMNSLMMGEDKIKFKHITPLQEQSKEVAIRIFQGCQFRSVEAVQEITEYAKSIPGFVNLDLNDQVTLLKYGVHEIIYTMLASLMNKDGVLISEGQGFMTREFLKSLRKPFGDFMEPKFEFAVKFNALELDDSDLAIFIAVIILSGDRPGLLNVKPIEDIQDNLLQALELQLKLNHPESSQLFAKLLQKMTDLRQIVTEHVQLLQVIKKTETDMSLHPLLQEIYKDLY
Method in brief: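 Multiplexed reporter transcription units in HepG2, 24 h dosing, reporter transcripts quantified by fluorescent RT-PCR and capillary electrophoresis. Increase over DMSO scored.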

[19] = molecular target: human Peroxisome Proliferator-activated Receptor delta (PPARd), PPARD (gene 5467) (UniProt Q03181); assay: ATG_PPARd_TRANS: Attagene TRANS-FACTORIAL HepG2 Assay for human Peroxisome Proliferator-activated Receptor delta (PPARd) (AID 2283002; active = hit-call score of the fitted dose curve at least 0.9, where 1 is the maximum)
Chain of human Peroxisome Proliferator-activated Receptor delta (PPARd), PPARD (gene 5467) (Q03181 whole entry, looked up, the tested form may be a part): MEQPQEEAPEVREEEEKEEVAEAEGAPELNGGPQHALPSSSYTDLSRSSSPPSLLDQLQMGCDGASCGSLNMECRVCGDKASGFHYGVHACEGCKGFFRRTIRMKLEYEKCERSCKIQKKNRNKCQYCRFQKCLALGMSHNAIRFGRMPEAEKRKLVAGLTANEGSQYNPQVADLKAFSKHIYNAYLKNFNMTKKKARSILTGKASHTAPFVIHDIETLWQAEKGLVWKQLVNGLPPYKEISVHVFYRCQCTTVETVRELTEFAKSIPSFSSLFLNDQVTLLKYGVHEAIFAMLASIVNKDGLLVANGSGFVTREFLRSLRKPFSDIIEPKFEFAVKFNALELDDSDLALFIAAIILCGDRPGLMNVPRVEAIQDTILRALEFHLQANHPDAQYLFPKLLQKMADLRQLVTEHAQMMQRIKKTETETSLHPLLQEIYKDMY
Method in brief: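 Transient HepG2 transfection (multiple GAL4-UAS RTUs, chimeric receptor-Gal4); 24 h dosing; total RNA → oligo(dT) RT → PCR → 6-FAM primer extension → HpaI cut → CE. Positive direction vs DMSO.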

[20] = molecular target: human RAR-related Orphan Receptor gamma (RORg), RORC (gene 6097) (UniProt P51449); assay: ATG_RORg_TRANS: Attagene TRANS-FACTORIAL HepG2 Assay for human RAR-related Orphan Receptor gamma (RORg) (AID 2283011; active = hit-call score of the fitted dose curve at least 0.9, where 1 is the maximum)
Chain of human RAR-related Orphan Receptor gamma (RORg), RORC (gene 6097) (P51449 whole entry, looked up, the tested form may be a part): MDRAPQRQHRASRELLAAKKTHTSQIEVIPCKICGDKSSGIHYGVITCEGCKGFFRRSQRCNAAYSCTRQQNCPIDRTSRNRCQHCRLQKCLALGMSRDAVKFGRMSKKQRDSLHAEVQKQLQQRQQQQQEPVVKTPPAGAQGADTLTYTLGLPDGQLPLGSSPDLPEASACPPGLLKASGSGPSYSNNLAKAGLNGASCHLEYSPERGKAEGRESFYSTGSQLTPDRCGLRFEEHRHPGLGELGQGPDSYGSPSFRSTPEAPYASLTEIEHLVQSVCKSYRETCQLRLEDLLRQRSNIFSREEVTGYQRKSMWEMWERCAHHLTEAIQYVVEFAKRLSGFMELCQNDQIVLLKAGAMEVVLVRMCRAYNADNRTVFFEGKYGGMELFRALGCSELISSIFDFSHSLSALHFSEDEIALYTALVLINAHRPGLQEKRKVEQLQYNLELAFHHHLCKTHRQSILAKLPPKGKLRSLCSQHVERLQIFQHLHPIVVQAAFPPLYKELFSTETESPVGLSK
Method in brief: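 Reporter transcripts from a transfected RORg-GAL4 chimera in HepG2 cells were quantified 24 h after dosing by RT-PCR, 6-FAM labelling, HpaI digestion and capillary electrophoresis; increases over DMSO baseline were fitted.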

Measured: AC50

COCCOCCOCCOC
not listed: [18] | [19] | [20]
inactive: all other assays above

O=C(NS(=O)(=O)/C=C/c1ccccc1)c1ccc(F)cc1Cl
active: [15] 6.4 µM | [18] 22.3 µM | [16] 16.2 µM
not listed: [13] | [14] | [17] | [19] | [20]
inactive: all other assays above

O=c1[nH]c2ccc(S(=O)CCN3CCC(Cc4ccc(F)cc4)CC3)cc2o1 (stereo unspecified)
active: [1] 100 µM | [3] 76.2 µM | [4] 39.4 µM | [5] 64.9 µM | [18] 7.65 µM | [16] 6.22 µM
not listed: [13] | [14] | [20]
inactive: all other assays above

O=P(OC(CCl)CCl)(OC(CCl)CCl)OC(CCl)CCl
active: [1] 187 µM | [2] 143 µM | [5] 103 µM | [6] 39.3 µM | [7] 8.26 µM | [15] 10.6 µM | [16] 0.377 µM
not listed: [13] | [14] | [19] | [20]
inactive: all other assays above

O=C(O)c1cccc(N(Cc2cccnc2)c2ccc(OC(F)F)c(OC(F)F)c2)c1
active: [3] 27.7 µM | [6] 35.7 µM | [7] 14.7 µM | [10] 12.9 µM | [16] 11.1 µM
not listed: [14] | [18] | [20]
inactive: all other assays above

Nc1ccc(Nc2ccccc2)cc1
active: [4] 47.1 µM | [5] 32 µM | [7] 0.903 µM | [9] 4.54 µM | [10] 3.97 µM | [15] 3.97 µM
not listed: [14] | [17] | [18] | [19] | [20]
inactive: all other assays above

O=C(O)c1cccc(Oc2ccccc2)c1
active: [18] 59.8 µM
not listed: [14] | [16] | [17] | [19]
inactive: all other assays above

CCNc1ccccc1
not listed: [18]
inactive: all other assays above

CC(C)CCO
not listed: [19]
inactive: all other assays above

CCOC(=O)CC(CC(=O)OCC)(OC(C)=O)C(=O)OCC
active: [4] 61.4 µM
not listed: [13] | [17] | [18] | [19] | [20]
inactive: all other assays above

CCCN(C1CCN(C(=O)C2CCNCC2)CC1)[C@@H]1CCc2ccc(OC)cc2C1
active: [2] 175 µM | [3] 186 µM | [4] 26.2 µM | [5] 178 µM | [6] 155 µM | [11] 146 µM | [18] 100 µM
not listed: [13] | [14] | [20]
inactive: all other assays above

COc1cccc(-c2ccc(/C=C\CN3CCCCCC3)cc2Cl)c1
active: [4] 9.89 µM | [5] 11 µM | [7] 31.5 µM | [8] 24.3 µM | [9] 33.1 µM | [10] 28 µM | [12] 33.5 µM | [15] 14.2 µM | [16] 4.81 µM
inactive: [1] | [2] | [3] | [6] | [11] | [19] | [20]

C=CCCCCCCCCC(=O)O
active: [11] 26.7 µM
not listed: [18] | [19] | [20]
inactive: all other assays above

CC[C@H](C)C(=O)O[C@H]1C[C@@H](C)C=C2C=C[C@H](C)[C@H](CC[C@@H]3C[C@@H](O)CC(=O)O3)[C@H]21
inactive: [1] | [2] | [3] | [6] | [11] | [18]
active: [4] 33.4 µM | [5] 6.78 µM | [7] 31 µM | [8] 18.3 µM | [9] 33.7 µM | [10] 31.5 µM | [12] 36.8 µM | [15] 13.6 µM | [16] 2.51 µM
